LASV entry inh: Lassa virus entry inhibition; Potency, µM (series often up to 37.9 µM), for inactives: top-dose activity change, negative = inhibition, hits mostly inhibitors; Lassa virus pseudotype entry inhibition, cell reporter; 1.2% of 300,000 active; AID 540256; calls by dose curve; tested in HEK293 cells; also: potency is read from the fitted curve at half-maximal effect; % is scaled to controls: 0 for no effect and ±100 for the full control effect; nearly all actives have a fitted effect of over 50% in size
CHX counter: counter-screen for Shiga toxin inhibitors: cycloheximide protein synthesis inhibition. AID 2314. cell reporter, cycloheximide protein synthesis inhibition counterscreen. max response, %. 12% of 300,000 active; in the data active = max response mostly above about 13%, no sharp cut-off; inactive = mostly below about 14%; also: read at 38.3 µM for the half of the compounds with a filed dose; 0% is about no effect
Marburg entry inh: inhibitors of Marburg virus binding or cell entry | Marburg virus pseudotyped entry inhibition, cell reporter | Potency, µM (series often up to 37.8 µM), without a hit: at the highest dose activity change, negative = inhibition, actives largely listed as inhibitors | 1.8% of 300,000 active | AID 540276; calls by dose curve; tested in HEK293 cells; also: potency is read from the fitted curve at half-maximal effect; % is scaled to controls: 0 for no effect and ±100 for the full control effect
Pf growth 48h: P. falciparum growth inhibition at 48 hours (one generation); P. falciparum luciferase growth in erythrocytes, 48 h; Potency, µM (titrated, usually from 28.7 µM), inactives show at the highest dose activity change, negative = inhibition, actives largely listed as inhibitors; 5.9% of 310,000 active; also: potency is read from the fitted curve at half-maximal effect; % is scaled to controls: 0 for no effect and ±100 for the full control effect
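Growth was read as firefly luciferase luminescence after a 48 h, 37 C, 5% CO2 exposure of compounds to reporter-bearing P. falciparum cultures (0.1% parasitemia, 2% hematocrit final) in Albumax-supplemented RPMI 1640.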
Shiga toxin inh: inhibitors of Shiga toxin in Vero cells; Vero cells, Shiga toxin protein synthesis inhibition reporter; inhibition, % at 38.7 µM; 9.2% of 290,000 active; AID 2315; in the data active = inhibition mostly above about 28%, no sharp cut-off; inactive = mostly below about 43%; also: 0% is about no effect
Pf growth 96h: P. falciparum growth inhibition at 96 hour, primary screen for plastid delayed-death inhibitors. Potency, µM (doses to about 28.7 µM), for inactives: at the top dose activity change, negative = inhibition, usual class: inhibitors. 6.9% of 320,000 active. AID 504834. P. falciparum luciferase reporter growth, 96 h; also: potency is read from the fitted curve at half-maximal effect; % is scaled to controls: 0 for no effect and ±100 for the full control effect
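Parasite growth measured via integrated firefly luciferase reporter in P. falciparum. Infected erythrocytes at 2% hematocrit, 0.05% parasitemia final were treated 96 hours at 37 C under 5% CO2, and luminescence was read.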
Starred values were filed as active, the others as inactive; ! = a repeat was not active; [ ] = another dose, or the depositor's remark. Most compounds without a hit are left out; they make up all but 19% or so of the library. Unless noted, calls follow the shape of the dose curve; as a rule, active = well fitted inhibition curve with a large enough effect; inconclusive = small, poorly fitted or top-dose-only effect, or another doubt; inactive = no such curve, though single readings can be large or run the other way.

Screening Cc1cccc(C)c1NC(=O)Cn1c(=O)n(CCCS(=O)(=O)C2CCCCC2)c(=O)c2ccccc21 returned LASV entry inh 0.6%[46.1 µM] and Marburg entry inh 1.9%[46.1 µM].
`Cn1c(SCC(=O)Nc2nccs2)nnc1-c1ccc(S(=O)(=O)N2CCCC2)cc1` gave LASV entry inh 0.3%, CHX counter -2.9, Marburg entry inh 10.7%, Shiga toxin inh -15.5 and Pf growth 96h 6.57µM*.
CCCN(CCC)C(=O)c1ccc2nc(-c3ccc(OC)c(OC)c3)c(-c3ccc(OC)c(OC)c3)nc2c1 was read as CHX counter -5.6, Pf growth 48h 7.38µM*, Shiga toxin inh -10.8 and Pf growth 96h 17.0%.
Screening Cc1ccc(NC(=S)N2CCCCCC2)c(C)c1 returned LASV entry inh inconclusive, CHX counter 18.2*, Marburg entry inh inconclusive, Pf growth 48h 18.2%, Shiga toxin inh 25.3 and Pf growth 96h -29.0%.
Screening COc1ccc(OC)c(C(=O)COC(=O)CNC(=O)c2ccccc2)c1 returned LASV entry inh 5.6%, CHX counter 4.0, Marburg entry inh inconclusive, Pf growth 48h 21.6%, Shiga toxin inh -5.7 and Pf growth 96h -1.3%.
Screening Cc1ccc(N(Cc2ccccc2)C(=O)c2cccc(S(=O)(=O)N3CCOCC3)c2)cc1 returned LASV entry inh -17.6%, Marburg entry inh -20.0%, Pf growth 48h 10.4µM* and Pf growth 96h 10.4µM*.
For Cc1nc2oc3c(NCC4CCCO4)ncnc3c2c2c1COC(C)(C)C2 (stereo unspecified) the results were LASV entry inh -13.7%, CHX counter 0.2, Marburg entry inh 2.3%, Pf growth 48h inconclusive, Shiga toxin inh -8.0 and Pf growth 96h -14.2%.
O=C(C1=C[C@@H](C2CC2)C[C@@H](OCc2ccc(CO)cc2)O1)N1CCN(Cc2ccc3c(c2)OCO3)CC1 was read as CHX counter -3.0, Pf growth 48h 0.0%, Shiga toxin inh -5.8 and Pf growth 96h 13.3%.
Screening COc1ccc(N=C2NN=C(c3ccc4c(c3)OCCO4)CS2)cc1 returned LASV entry inh -13.0%, CHX counter 21.2*, Marburg entry inh 1.4%, Shiga toxin inh 6.4 and Pf growth 96h -84.3%.
For Cc1cc(C)cc(OCC(=O)O/N=C(\N)c2ccccn2)c1 the results were LASV entry inh 28.0%, CHX counter 31.4, Marburg entry inh 25.1%, Pf growth 48h 24.6%, Shiga toxin inh 67.7 and Pf growth 96h inconclusive.
For COc1ccc(NC(=O)C2C3C=CC4(O3)C2C(=O)N(CCN2CCCCC2)C4C(=O)NC2CCCC(C)C2C)cc1 (stereo unspecified) the results were LASV entry inh 16.2%[46.1 µM], CHX counter 5.5, Marburg entry inh 5.01µM*, Pf growth 48h inconclusive, Shiga toxin inh -2.8 and Pf growth 96h 30.5%.
For CCn1c(CCNC(=O)c2ccc(OC)cc2)nnc1SCC(=O)Nc1ccccc1F the results were LASV entry inh 13.4%[46.1 µM], CHX counter 10.5, Marburg entry inh 2.0%[46.1 µM], Pf growth 48h -14.5%, Shiga toxin inh -4.1 and Pf growth 96h 25.4%.
`O=C(Nc1ccncc1)c1ccc(Cl)cc1` gave CHX counter 5.2, Pf growth 48h inconclusive, Shiga toxin inh 3.4 and Pf growth 96h inconclusive.
CCCNC(=O)c1ccccc1NC(=O)c1ccccc1N(C)S(=O)(=O)c1ccc(C)cc1 was read as LASV entry inh inconclusive, CHX counter -0.3, Marburg entry inh inconclusive, Pf growth 48h 8.28µM*, Shiga toxin inh -1.3 and Pf growth 96h 11.0%.
CC[C@H](C)[C@H](NC(=O)[C@H](CCC(=O)O)NC(=O)CNC(=O)[C@H](CCCCN)NC(=O)[C@H](CCC(=O)O)NC(=O)[C@H](CCSC)NC(=O)[C@H](CCSC)NC(=O)[C@H](CCSC)NC(=O)[C@H](CCC(=O)O)NC(=O)CNC(=O)[C@H](CO)NC(=O)[C@H](CO)NC(=O)[C@H](CO)NC(=O)[C@@H](N)CC(N)=O)C(=O)N[C@@H](CCCCN)C(=O)O was read as CHX counter 1.2 and Shiga toxin inh -5.8.
CCOC(=O)CSc1ncnc2c1cnn2-c1ccc(Cl)cc1 was read as LASV entry inh -2.5%, CHX counter -1.2, Marburg entry inh 3.0%, Pf growth 48h 12.9%, Shiga toxin inh -17.7 and Pf growth 96h -1.5%.
For CC(C)(C)C(=O)O/N=C(\N)Cc1ccc(-c2csnn2)cc1 the results were LASV entry inh inconclusive, CHX counter -1.9, Marburg entry inh 8.91µM*, Pf growth 48h inconclusive, Shiga toxin inh -5.2 and Pf growth 96h 0.0%.
For COc1cc(/C=C(/C#N)C(=O)Nc2ccccc2)ccc1OCc1ccc(C(=O)O)cc1 the results were CHX counter 25.0, Pf growth 48h -0.7%, Shiga toxin inh 36.2 and Pf growth 96h -98.1%.
For O=C(CSc1ccc2ccccc2c1)NCc1cccs1 the results were LASV entry inh -9.0%, CHX counter 32.4*, Marburg entry inh -0.2%, Pf growth 48h 10.8%, Shiga toxin inh 14.9 and Pf growth 96h 13.1%.
For Cc1nn(Cc2ccc(F)cc2)c(C)c1NC(=O)c1cnn2cccnc12 the results were LASV entry inh 4.7%, CHX counter -2.1, Marburg entry inh 5.7%, Pf growth 48h -3.0% and Shiga toxin inh -3.4.
`O=C1CCOc2cc(OCc3ccccc3)ccc21` gave LASV entry inh inconclusive, CHX counter 33.1*, Marburg entry inh inconclusive, Pf growth 48h inactive, Shiga toxin inh 49.6* and Pf growth 96h inactive.
COc1cccc(C(=O)NCCS(=O)(=O)NCCCc2ccccc2)c1 was read as LASV entry inh -6.4%, Marburg entry inh inconclusive, Pf growth 48h 17.8% and Pf growth 96h 41.8%.
Screening Nc1ccc(C(=O)OCC(=O)c2cccc([N+](=O)[O-])c2)cc1 returned LASV entry inh inconclusive, CHX counter 17.4, Marburg entry inh inconclusive, Pf growth 48h 47.4%, Shiga toxin inh 44.9 and Pf growth 96h 0.4%.
Screening CCOC(=O)/C=C(\C)Sc1cc(O)c2ccccc2c1O returned CHX counter 30.6*, Pf growth 48h 1.47µM*, Shiga toxin inh 58.5* and Pf growth 96h 1.65µM*.
Cc1ccc(S(=O)(=O)NCc2n[nH]c(=S)n2C)cc1 was read as LASV entry inh 4.7%, CHX counter -3.8, Marburg entry inh -3.5%, Pf growth 48h 5.1%, Shiga toxin inh -5.9 and Pf growth 96h inconclusive.
For CCOC(=O)CC(=O)CSCC(=O)Nc1ccc(C)cc1 the results were LASV entry inh -15.9%, CHX counter -1.7, Marburg entry inh -7.5%, Pf growth 48h 23.4% and Shiga toxin inh 14.1.
COC(=O)c1cnc(SCc2ccc(Cl)cc2)n1C was read as LASV entry inh 24.3%, CHX counter 46.7*, Marburg entry inh -31.6%[46.1 µM], Pf growth 48h 59.7%, Shiga toxin inh 65.4* and Pf growth 96h 42.5%.

Screening results (PubChem BioAssay)
